# Results reported in PubChem BioAssay (EPA / NIEHS).
# Results filed as inconclusive are left out. Some structures have more than one record in an assay (separate samples or runs), and their calls can disagree. Calls of active or inactive are those of the source. How the source made its calls, unless noted: active means hit-call score of the fitted dose curve at least 0.9, where 1 is the maximum; inactive means score below 0.9.
# How the values were obtained:
# [1] = ATG_PBREM_CIS: Attagene CIS-FACTORIAL HepG2 Assay for human Phenobarbital-responsive Enhancer Module (PBREM) (AID 2282955); settings: HepG2 PBREM cis-reporter, Attagene multiplexed transcription; actives raise or lower the signal
# Summary of the method: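 Measures endogenous factor action on a phenobarbital-responsive enhancer module. HepG2 transiently carrying cis reporters, 24 h treatment, mRNA read-out by RT-PCR plus capillary electrophoresis.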
# [2] = molecular target: Paired box protein Pax-6 (Homo sapiens) (UniProt P26367); assay: ATG_Pax6_CIS: Attagene CIS-FACTORIAL HepG2 Assay for human Paired Box 6 (PAX6) (AID 2282956); settings: HepG2 CIS-FACTORIAL PAX6 reporter transcription, RNA readout; actives raise or lower the signal
# Summary of the method: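 Fluorescent RT-PCR products separated by capillary electrophoresis report PAX6-linked promoter mRNA in HepG2 cells 24 h post-dose. Curves fitted bidirectionally, DMSO as negative control.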
# [3] = ATG_PPRE_CIS: Attagene CIS-FACTORIAL HepG2 Assay for human Peroxisome Proliferator-activated Response Element (PPRE) (AID 2282958); settings: HepG2 PPRE cis-element reporter, Attagene transcription factor profiling; actives raise or lower the signal
# Summary of the method: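 PPRE activity in HepG2: transient cis-reporter transfection, 24 h compound incubation, reporter mRNA by RT-PCR and CE fluorescence; gain/loss fitted against DMSO.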
# [4] = ATG_RORE_CIS: Attagene CIS-FACTORIAL HepG2 Assay for human RAR-related Orphan Receptor Element (RORE) (AID 2282959); settings: HepG2 Attagene cis-factorial RORE reporter, mRNA; actives raise or lower the signal
# Summary of the method: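 A 24-hour exposure of transfected HepG2 hepatoma cells precedes RNA isolation and reporter RT-PCR. Labeled products are digested with HpaI and resolved by capillary electrophoresis, with gain or loss of signal scored relative to DMSO.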
# [5] = ATG_Sox_CIS: Attagene CIS-FACTORIAL HepG2 Assay for human SRY-box transcription factor (SOX) (AID 2282960); settings: HepG2 Attagene cis-factorial SOX reporter, mRNA; actives raise or lower the signal
# Summary of the method: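 HepG2, cis reporter units, 24 h exposure. Reporter mRNA: RT-PCR → FAM labelling → HpaI → CE fluorescence. Bidirectional fit vs DMSO.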
# [6] = molecular target: Transcription factor Sp1 (Homo sapiens) (UniProt P08047); assay: ATG_Sp1_CIS: Attagene CIS-FACTORIAL HepG2 Assay for human Specificity Protein 1 (Sp1) (AID 2282961); settings: HepG2 Sp1 cis-reporter transcription, actives raise or lower the signal
# Summary of the method: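 Liver-derived HepG2 cells, cis-element reporter library, 24 h treatment; RNA isolated, cDNA amplified with reporter-specific primers, FAM-labeled fragments sized on capillary analyzer. DMSO baseline, bidirectional curve fit.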
# [7] = ATG_SREBP_CIS: Attagene CIS-FACTORIAL HepG2 Assay for human Sterol Regulatory Element Binding (SREBP) (AID 2282962); settings: HepG2 Attagene cis-factorial SREBP reporter, mRNA; actives raise or lower the signal
# Summary of the method: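 Endogenous factor activity is measured in HepG2 through multiplexed reporter units under cis-element control. Following a 24 h incubation, reporter transcripts are reverse-transcribed, PCR-amplified and sized by capillary electrophoresis; activity is fitted in both directions relative to DMSO.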
# [8] = molecular target: Signal transducer and activator of transcription 3 (Homo sapiens) (UniProt P40763); assay: ATG_STAT3_CIS: Attagene CIS-FACTORIAL HepG2 Assay for human Signal Transducer and Activator of Transcription 3 (STAT3) (AID 2282963); settings: HepG2, Attagene cis-factorial STAT3 reporter transcription; actives raise or lower the signal
# Summary of the method: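 HepG2, MRTU-transfected, 24 h dosing. RNA → RT → PCR → FAM label → HpaI → CE. Bidirectional fit vs DMSO.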
# [9] = ATG_TA_CIS: Attagene CIS-FACTORIAL HepG2 Assay for human TA Basal Promoter (AID 2282964); settings: HepG2 Attagene CIS-factorial TA basal promoter reporter; actives raise or lower the signal
# Summary of the method: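 Transient MRTU transfection of HepG2 preceded 24 h compound exposure. Reporter mRNA levels were then read by RT-PCR with capillary electrophoresis, and this background-control endpoint was fitted bidirectionally to DMSO.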
# [10] = ATG_TCF_b_cat_CIS: Attagene CIS-FACTORIAL HepG2 Assay for human T-Cell-Factor with beta-catenin (TCF/b-cat) (AID 2282965); settings: HepG2 TCF/beta-catenin cis-reporter transcription, actives raise or lower the signal
# Summary of the method: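 HepG2 cells transiently transfected with multiple cis-promoter-regulated reporter transcription units, so endogenous transcription factor activity is measured. Reporter mRNA read 24 hours after dosing by RT-PCR, fluorescent labelling and capillary electrophoresis; bidirectional fitting against DMSO.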
# [11] = ATG_TAL_CIS: Attagene CIS-FACTORIAL HepG2 Assay for human TAL Basal Promoter (AID 2282966); settings: HepG2 Attagene cis-factorial TAL promoter reporter; actives raise or lower the signal;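 further: background control endpoint measuring basal TAL promoter reporter mRNA not a specific factor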
# Summary of the method: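 Human hepatoma HepG2 cells, transfected with promoter-regulated reporter units, were treated 24 h. Reporter transcript levels, measured through RT-PCR and capillary electrophoresis, were fitted for gain or loss relative to DMSO.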
# [12] = ATG_TGFb_CIS: Attagene CIS-FACTORIAL HepG2 Assay for human Transforming Growth Factor (TGF) (AID 2282967); settings: HepG2 Attagene CIS TGFb reporter, mRNA transcription; actives raise or lower the signal
# Summary of the method: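 After a 24-hour incubation with compound, transfected HepG2 cells were lysed for RNA; reporter cDNA was amplified, fluorescently end-labeled and separated by CE. DMSO served as baseline for bidirectional fits.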
# [13] = ATG_VDRE_CIS: Attagene CIS-FACTORIAL HepG2 Assay for human Vitamin D Receptor Element (VDRE) (AID 2282968); settings: HepG2 VDRE cis-reporter transcription, actives raise or lower the signal
# Summary of the method: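 Steps: transfect HepG2 with multiple reporter transcription units; dose chemicals 24 h; isolate RNA; RT-PCR; label with 6-FAM primer extension; HpaI digest; capillary electrophoresis. Curves fitted both directions against DMSO.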
# [14] = molecular target: Nuclear receptor subfamily 1 group I member 3 (Homo sapiens) (UniProt Q14994); assay: ATG_CAR_TRANS: Attagene TRANS-FACTORIAL HepG2 Assay for human Constitutive Androstane Receptor (CAR) (AID 2282969; active means hit-call score of the fitted dose curve at least 0.9, where 1 is the maximum;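 further: activators raise reporter mRNA above DMSO so AC50 marks induction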); settings: HepG2 Attagene TRANS-FACTORIAL CAR reporter
# Summary of the method: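 Steps: transient transfection of HepG2 with multiple GAL4-UAS reporter units; 24 h compound incubation; RNA isolation, RT-PCR, 6-FAM primer extension, HpaI digest; capillary electrophoresis. Gain-of-signal relative to DMSO negative control.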
# [15] = molecular target: Estrogen receptor (Homo sapiens) (UniProt P03372); assay: ATG_ERa_TRANS: Attagene TRANS-FACTORIAL HepG2 Assay for human Estrogen Receptor alpha (ERa) (AID 2282970; active means hit-call score of the fitted dose curve at least 0.9, where 1 is the maximum); settings: HepG2 Attagene TRANS ERa GAL4 reporter, mRNA
# Summary of the method: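 Signal derives from fluorescence of labelled reporter PCR fragments separated by capillary electrophoresis. HepG2 cells transiently carrying multiple GAL4-UAS reporter units were treated 24 hours, and induction above DMSO baseline was fitted as activity.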
# [16] = molecular target: X-box-binding protein 1 (Homo sapiens) (UniProt P17861); assay: ATG_Xbp1_CIS: Attagene CIS-FACTORIAL HepG2 Assay for human X-box Binding Protein 1 (XBP1) (AID 2282972); settings: HepG2 XBP1 cis-element reporter, Attagene multiplex; actives raise or lower the signal
# Summary of the method: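 Multiplexed cis-reporter readout in transfected HepG2 liver cells. Exposure lasted 24 hours. Activity in either direction was fitted against DMSO as negative control and baseline.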
# [17] = ATG_GAL4_TRANS: Attagene TRANS-FACTORIAL HepG2 Assay for GAL4 (Internal Marker) (AID 2282976; active means hit-call score of the fitted dose curve at least 0.9, where 1 is the maximum); settings: HepG2 Attagene TRANS GAL4 internal marker reporter
# Summary of the method: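 Liver HepG2 line bearing multiplexed GAL4-UAS reporter constructs; 24 h chemical treatment. Transcripts were quantified as fluorescent fragments on capillary electrophoresis after RT-PCR and HpaI cut, with activity fitted upward from DMSO.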
# [18] = molecular target: Steroid hormone receptor ERR1 (Homo sapiens) (UniProt P11474); assay: ATG_ERRa_TRANS: Attagene TRANS-FACTORIAL HepG2 Assay for human Estrogen-Related Receptor alpha (ERRa) (AID 2282971; active means hit-call score of the fitted dose curve at least 0.9, where 1 is the maximum); settings: HepG2 Attagene TRANS reporter, ERRa transactivation
# Summary of the method: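 Signal gain relative to DMSO for an ERRa-Gal4 chimeric receptor, read as reporter mRNA by RT-PCR/capillary electrophoresis. Human HepG2 liver cells, transient multiplex reporter transfection, 24 h chemical exposure.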
# [19] = ATG_PXRE_CIS: Attagene CIS-FACTORIAL HepG2 Assay for human Pregnane X Receptor Element (PXRE) (AID 2282957); settings: HepG2 Attagene CIS-FACTORIAL PXRE reporter, mRNA; actives raise or lower the signal
# Summary of the method: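 Bidirectional activity, baselined to DMSO, derived from reporter mRNA fluorescence (RT-PCR plus capillary electrophoresis) in HepG2 cells bearing cis-promoter reporter units, 24 h exposure.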
# Sequence of Signal transducer and activator of transcription 3 (Homo sapiens) (P40763 whole entry, looked up): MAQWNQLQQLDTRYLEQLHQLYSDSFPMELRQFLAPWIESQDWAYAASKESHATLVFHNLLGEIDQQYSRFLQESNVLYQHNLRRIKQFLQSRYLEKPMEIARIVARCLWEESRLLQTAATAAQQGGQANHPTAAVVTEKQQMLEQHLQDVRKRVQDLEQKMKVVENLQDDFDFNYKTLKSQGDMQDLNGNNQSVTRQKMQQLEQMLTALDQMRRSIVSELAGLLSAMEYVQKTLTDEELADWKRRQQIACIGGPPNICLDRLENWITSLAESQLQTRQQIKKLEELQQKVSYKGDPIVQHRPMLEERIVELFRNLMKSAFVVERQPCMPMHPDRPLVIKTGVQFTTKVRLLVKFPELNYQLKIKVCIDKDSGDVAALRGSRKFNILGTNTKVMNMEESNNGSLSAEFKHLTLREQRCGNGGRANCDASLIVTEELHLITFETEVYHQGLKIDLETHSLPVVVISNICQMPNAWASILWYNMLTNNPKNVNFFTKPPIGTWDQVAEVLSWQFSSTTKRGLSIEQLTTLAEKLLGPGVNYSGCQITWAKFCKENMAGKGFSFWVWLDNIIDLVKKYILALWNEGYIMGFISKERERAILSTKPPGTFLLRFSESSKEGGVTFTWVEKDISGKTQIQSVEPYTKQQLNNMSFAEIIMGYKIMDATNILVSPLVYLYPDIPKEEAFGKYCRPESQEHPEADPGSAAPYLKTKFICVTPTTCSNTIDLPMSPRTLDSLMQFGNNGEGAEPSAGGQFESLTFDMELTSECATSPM
# Sequence of Nuclear receptor subfamily 1 group I member 3 (Homo sapiens) (Q14994 whole entry, looked up, the tested form may be a part): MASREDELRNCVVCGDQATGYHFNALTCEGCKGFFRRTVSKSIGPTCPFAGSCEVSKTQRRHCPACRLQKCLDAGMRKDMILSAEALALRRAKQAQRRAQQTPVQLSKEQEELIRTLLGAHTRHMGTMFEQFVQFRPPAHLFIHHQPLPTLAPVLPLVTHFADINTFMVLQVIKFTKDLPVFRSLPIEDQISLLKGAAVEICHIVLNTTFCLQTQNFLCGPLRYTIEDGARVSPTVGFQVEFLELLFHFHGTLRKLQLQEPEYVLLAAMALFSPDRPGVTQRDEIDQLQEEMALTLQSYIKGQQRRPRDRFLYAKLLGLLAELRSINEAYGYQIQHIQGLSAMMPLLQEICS
# Sequence of Estrogen receptor (Homo sapiens) (P03372 whole entry, looked up, the tested form may be a part): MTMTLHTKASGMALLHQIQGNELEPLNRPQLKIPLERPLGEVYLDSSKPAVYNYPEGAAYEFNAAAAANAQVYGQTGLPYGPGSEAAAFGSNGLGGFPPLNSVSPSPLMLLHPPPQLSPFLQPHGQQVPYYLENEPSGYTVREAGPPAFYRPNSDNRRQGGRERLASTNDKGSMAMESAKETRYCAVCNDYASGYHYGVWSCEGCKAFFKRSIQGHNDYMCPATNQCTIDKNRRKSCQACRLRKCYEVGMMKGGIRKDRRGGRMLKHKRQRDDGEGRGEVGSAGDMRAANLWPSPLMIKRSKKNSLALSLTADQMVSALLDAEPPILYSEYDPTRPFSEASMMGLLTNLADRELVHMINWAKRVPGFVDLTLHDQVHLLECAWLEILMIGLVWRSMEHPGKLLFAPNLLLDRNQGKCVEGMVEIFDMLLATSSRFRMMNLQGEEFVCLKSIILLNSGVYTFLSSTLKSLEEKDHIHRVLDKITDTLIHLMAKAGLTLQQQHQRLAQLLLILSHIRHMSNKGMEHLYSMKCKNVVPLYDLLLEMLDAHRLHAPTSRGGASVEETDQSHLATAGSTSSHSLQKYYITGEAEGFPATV
# Sequence of Steroid hormone receptor ERR1 (Homo sapiens) (P11474 whole entry, looked up, the tested form may be a part): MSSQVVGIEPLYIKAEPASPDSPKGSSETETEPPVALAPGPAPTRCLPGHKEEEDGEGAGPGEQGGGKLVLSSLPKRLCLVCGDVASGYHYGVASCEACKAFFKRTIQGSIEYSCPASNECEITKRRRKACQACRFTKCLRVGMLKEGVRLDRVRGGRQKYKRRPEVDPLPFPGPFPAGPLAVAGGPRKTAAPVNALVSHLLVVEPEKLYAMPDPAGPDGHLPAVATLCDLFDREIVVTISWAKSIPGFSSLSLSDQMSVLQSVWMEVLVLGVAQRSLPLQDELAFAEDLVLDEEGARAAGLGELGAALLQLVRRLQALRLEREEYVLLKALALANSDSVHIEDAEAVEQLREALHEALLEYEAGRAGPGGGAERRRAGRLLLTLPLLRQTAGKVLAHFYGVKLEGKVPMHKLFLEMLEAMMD
# Sequence of Paired box protein Pax-6 (Homo sapiens) (P26367 whole entry, looked up): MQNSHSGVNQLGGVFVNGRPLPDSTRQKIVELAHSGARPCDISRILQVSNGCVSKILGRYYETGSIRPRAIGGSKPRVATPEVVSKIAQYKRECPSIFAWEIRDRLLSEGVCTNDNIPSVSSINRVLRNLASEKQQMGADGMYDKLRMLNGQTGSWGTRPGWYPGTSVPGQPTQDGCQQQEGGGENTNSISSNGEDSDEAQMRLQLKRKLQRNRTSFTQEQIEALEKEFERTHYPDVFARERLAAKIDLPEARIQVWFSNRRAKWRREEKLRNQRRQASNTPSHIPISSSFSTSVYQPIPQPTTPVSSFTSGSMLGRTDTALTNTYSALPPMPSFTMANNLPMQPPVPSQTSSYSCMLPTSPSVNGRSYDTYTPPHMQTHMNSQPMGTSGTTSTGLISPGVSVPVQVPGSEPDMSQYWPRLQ
# Sequence of Transcription factor Sp1 (Homo sapiens) (P08047 whole entry, looked up, the tested form may be a part): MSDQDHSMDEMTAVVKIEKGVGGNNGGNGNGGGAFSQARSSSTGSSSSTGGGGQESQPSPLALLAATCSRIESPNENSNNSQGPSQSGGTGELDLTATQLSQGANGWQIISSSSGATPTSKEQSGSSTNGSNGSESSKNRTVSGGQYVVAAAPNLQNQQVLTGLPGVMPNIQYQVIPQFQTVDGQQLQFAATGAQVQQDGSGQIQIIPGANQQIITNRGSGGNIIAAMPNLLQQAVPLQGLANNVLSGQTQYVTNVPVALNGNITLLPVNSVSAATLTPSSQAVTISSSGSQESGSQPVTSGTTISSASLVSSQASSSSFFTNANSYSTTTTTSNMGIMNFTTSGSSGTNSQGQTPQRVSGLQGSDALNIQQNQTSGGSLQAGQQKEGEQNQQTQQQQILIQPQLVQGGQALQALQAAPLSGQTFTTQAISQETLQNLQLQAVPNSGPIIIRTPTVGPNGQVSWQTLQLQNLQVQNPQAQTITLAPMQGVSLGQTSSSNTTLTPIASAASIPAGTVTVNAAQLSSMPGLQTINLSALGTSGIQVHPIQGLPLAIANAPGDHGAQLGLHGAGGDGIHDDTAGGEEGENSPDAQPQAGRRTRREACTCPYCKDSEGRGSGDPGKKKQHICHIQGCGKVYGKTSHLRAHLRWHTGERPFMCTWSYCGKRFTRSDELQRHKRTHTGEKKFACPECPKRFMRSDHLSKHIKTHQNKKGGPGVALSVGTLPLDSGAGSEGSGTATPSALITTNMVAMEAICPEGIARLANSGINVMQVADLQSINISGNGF
# Sequence of X-box-binding protein 1 (Homo sapiens) (P17861 whole entry, looked up): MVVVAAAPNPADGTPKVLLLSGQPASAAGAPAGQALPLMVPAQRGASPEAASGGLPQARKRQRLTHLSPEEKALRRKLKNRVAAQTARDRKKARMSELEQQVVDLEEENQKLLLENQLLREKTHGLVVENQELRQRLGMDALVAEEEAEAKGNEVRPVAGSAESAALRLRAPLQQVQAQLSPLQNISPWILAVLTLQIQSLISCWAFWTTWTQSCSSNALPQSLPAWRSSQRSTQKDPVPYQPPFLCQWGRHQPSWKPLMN
smiles,measurement,setting,value
CCC(=O)OCCc1ccccc1,outcome,[1],inactive
same,outcome,[2],inactive
same,outcome,[3],inactive
same,outcome,[4],inactive
same,outcome,[5],inactive
same,outcome,[6],inactive
same,outcome,[7],inactive
same,outcome,[8],inactive
same,outcome,[9],inactive
same,outcome,[10],inactive
same,outcome,[11],inactive
same,outcome,[12],inactive
same,outcome,[13],inactive
same,outcome,[14],inactive
same,outcome,[15],inactive
same,outcome,[16],inactive
same,outcome,[17],inactive
Nc1ccc([N+](=O)[O-])cc1O,outcome,[1],inactive
same,outcome,[2],inactive
same,outcome,[3],inactive
same,outcome,[4],inactive
same,outcome,[5],inactive
same,outcome,[6],inactive
same,outcome,[7],inactive
same,outcome,[8],inactive
same,outcome,[9],inactive
same,outcome,[10],inactive
same,outcome,[11],inactive
same,outcome,[12],inactive
same,outcome,[13],inactive
same,outcome,[14],inactive
same,outcome,[15],inactive
same,outcome,[16],inactive
same,outcome,[17],inactive
O=C(Cl)C(F)(F)C(F)(F)C(F)(F)C(F)(F)C(F)(F)C(F)(F)C(F)(F)C(F)(F)F,outcome,[1],inactive
same,AC50,[2],54.1 µM (active)
same,AC50,[3],33.4 µM (active)
same,AC50,[4],44.5 µM (active)
same,outcome,[5],inactive
same,outcome,[6],inactive
same,outcome,[7],inactive
same,outcome,[8],inactive
same,outcome,[9],inactive
same,AC50,[10],33.4 µM (active)
same,outcome,[11],inactive
same,outcome,[12],inactive
same,AC50,[13],52.2 µM (active)
same,outcome,[14],inactive
same,AC50,[15],25.5 µM (active)
same,outcome,[18],inactive
same,AC50,[16],41.9 µM (active)
CCCCOCCOCCOC(=O)CCCCC(=O)OCCOCCOCCCC,outcome,[1],inactive
same,outcome,[2],inactive
same,AC50,[19],26.9 µM (active)
same,outcome,[3],inactive
same,outcome,[4],inactive
same,outcome,[5],inactive
same,outcome,[6],inactive
same,outcome,[7],inactive
same,outcome,[8],inactive
same,outcome,[9],inactive
same,outcome,[10],inactive
same,outcome,[11],inactive
same,outcome,[12],inactive
same,outcome,[13],inactive
same,outcome,[14],inactive
same,outcome,[15],inactive
same,outcome,[16],inactive
same,outcome,[17],inactive
O=C(O)C(F)(OC(F)(F)C(F)(OC(F)(F)C(F)(F)C(F)(F)F)C(F)(F)F)C(F)(F)F (configuration not stated),outcome,[1],inactive
same,outcome,[2],inactive
same,outcome,[19],inactive
same,outcome,[3],inactive
same,outcome,[4],inactive
same,outcome,[5],inactive
same,outcome,[6],inactive
same,outcome,[7],inactive
same,outcome,[8],inactive
same,outcome,[9],inactive
same,outcome,[10],inactive
same,outcome,[11],inactive
same,outcome,[12],inactive
same,outcome,[13],inactive
same,AC50,[15],18.4 µM (active)
same,outcome,[15],inactive
same,outcome,[18],inactive
same,outcome,[16],inactive
same,outcome,[17],inactive
C1COCCN1,outcome,[1],inactive
same,outcome,[2],inactive
same,outcome,[4],inactive
same,outcome,[5],inactive
same,outcome,[6],inactive
same,outcome,[7],inactive
same,outcome,[8],inactive
same,outcome,[9],inactive
same,outcome,[10],inactive
same,outcome,[11],inactive
same,outcome,[12],inactive
same,outcome,[13],inactive
same,outcome,[14],inactive
same,outcome,[15],inactive
same,outcome,[16],inactive
same,outcome,[17],inactive
O=C(O)C(F)(F)C(F)(F)C(F)(F)F,outcome,[1],inactive
same,outcome,[2],inactive
same,outcome,[3],inactive
same,outcome,[4],inactive
same,outcome,[5],inactive
same,outcome,[6],inactive
same,outcome,[7],inactive
same,outcome,[8],inactive
same,outcome,[9],inactive
same,outcome,[10],inactive
same,outcome,[11],inactive
same,outcome,[12],inactive
same,outcome,[13],inactive
same,outcome,[14],inactive
same,AC50,[15],108 µM (active)
same,outcome,[18],inactive
same,outcome,[16],inactive
same,outcome,[17],inactive
